# According to the supplement of paper PMC9950053:
# Where a name gives a salt, the structure may show the parent alone.
# Tested on: Danio rerio larvae (5 dpf)
# Experiment: combined optomotor response (time in upper well half, down vs up moving lines, periods 7-14) minus DMSO control (percentage points); higher = stronger optomotor response than DMSO larvae
# Conditions: 10 µM; exposure time: 3 h pre-incubation + 3 h imaging
row,Structure (SMILES),combined optomotor response
1,C=C1C[C@@H]2[C@H](CC[C@]3(C)C(=O)CC[C@@H]23)[C@@]2(C)C=CC(=O)C=C12 [Exemestane],3.71
2,N[C@@H]1C[C@H]1c1ccccc1 [Tranylcypromine hydrochloride],9.38
3,O=c1[nH]c2ccccc2n1C1CCN(CCCC(c2ccc(F)cc2)c2ccc(F)cc2)CC1 [Pimozide],-11
4,COc1cc2c(cc1OC)C1CC(=O)C(CC(C)C)CN1CC2 (stereo unspecified) [Tetrabenazine],-0.321
5,CC(C)C[C@H]1C(=O)N2CCC[C@H]2[C@]2(O)O[C@](NC(=O)[C@@H]3C=C4c5cccc6[nH]c(Br)c(c56)C[C@H]4N(C)C3)(C(C)C)C(=O)N12 [Bromocriptine mesylate],-10.1
6,CC[C@@H](C(N)=O)N1CCCC1=O [Levetiracetam],7.27
7,CN1C[C@H](C(=O)N[C@]2(C)O[C@@]3(O)[C@@H]4CCCN4C(=O)[C@H](Cc4ccccc4)N3C2=O)C[C@@H]2c3cccc4[nH]cc(c34)C[C@H]21 [Dihydroergotamine mesylate],13.2
8,CC(O)(CS(=O)(=O)c1ccc(F)cc1)C(=O)Nc1ccc(C#N)c(C(F)(F)F)c1 (stereo unspecified) [Bicalutamide],0.551
9,CCN(C)C(=O)Oc1cccc([C@H](C)N(C)C)c1 [Rivastigmine tartrate],4.19
10,C=CCN1C[C@H](C(=O)N(CCCN(C)C)C(=O)NCC)C[C@@H]2c3cccc4[nH]cc(c34)C[C@H]21 [Cabergoline],-6.92
11,Cc1cccc([C@H](C)c2c[nH]cn2)c1C [Dexmedetomidine hydrochloride],-11.4
